Growth data for eight compounds are collected here from PubChem BioAssay (NCI).

This is part of a sample that, as a whole, favours compounds with a hit. Of some 83,000 tested, about 20% had one in any assay.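 Cells were grown in 96-well plates and exposed to the test compound at a single concentration for 48 hours; results are reported as percent growth, with values below 10 considered active.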 Values without a mark were called inactive. Calls of active or inactive are those of the source.

Assay in all cases: NCI-60 one-dose screen, 48 h (100 = growth as untreated, 0 = no growth, -100 = all killed)
What all share (details): 10 µM

The subject of experiment [1] is HCT-15 colon.
Experiment [2] relates to HT29 colon.
Experiment [3] concerns SNB-75 CNS.
Experiment [4] relates to SNB-19 CNS.
Experiment [5] concerns U251 CNS.
For experiment [6], the system named is PC-3 prostate.
In experiment [7] the test system is SK-MEL-5 melanoma.
The subject of experiment [8] is UACC-62 melanoma.
Experiment [9] has as its system LOX IMVI melanoma.
Experiment [10] deals with SK-MEL-28 melanoma.
Experiment [11] deals with SK-MEL-2 melanoma.
Experiment [12] concerns EKVX NSCLC.
The subject of experiment [13] is SN12C renal.
The subject of experiment [14] is UO-31 renal.
Experiment [15] concerns TK-10 renal.
The subject of experiment [16] is ACHN renal.
The subject of experiment [17] is CAKI-1 renal.
Experiment [18] concerns A498 renal.
Experiment [19] deals with CCRF-CEM leukemia.
For experiment [20], the system named is MOLT-4 leukemia.

For `CC(=O)Nc1ccc2c(c1)C(N1CC3CCC(CC3)C1)c1ccccc1-2` (centres undefined), the growth in experiment [1] was 53.3%; in experiment [2], 75.1%; in experiment [3], 88.6%; in experiment [4], 107%; in [5], 77.7%; in experiment [6], 34.8%. The growth was 49.3% in [7]; 60.5% in [8]; 93.3% in [9]; 108% in experiment [10]; 96.7% in experiment [11]; 88.5% in [12]. The growth was 86.8% in [13]; 66.7% in [14]; 113% in experiment [15]; 93% in [16]; 70.9% in experiment [17]; 78.5% in experiment [18]. Moreover, the figures for the growth in [19] and in experiment [20] were 74.5% and 63.5%, respectively.

With `CCCCCCCCCCCCCC[n+]1ccc(C)cc1`, the growth in experiment [1] is 47%; in experiment [2] it was -9.48% (active); in experiment [3], -23.9% (active); in [4], -50.2% (active); in experiment [5] it was -78.5% (active); in experiment [6], -37% (active). Also, the growth was -96.3% (active) in [7]; -71.5% (active) in experiment [8]; -94.4% (active) in experiment [9]; -20.4% (active) in [10]; 13.2% in experiment [11]; -36.2% (active) in [12]. Besides, the growth in [13] is -2.55% (active); in experiment [14], 23.7%; in [15], -41.2% (active); in experiment [16], 21.5%; in [17] it was 31.7%; in experiment [18], 39.2%. The growth in experiment [19] was -35.4% (active); in experiment [20], -36.6% (active).

`CC(C)CCN(CCCNc1c2c(nc3cc(Cl)ccc13)CCCC2)CCC(C)C`: the growth is 44.5% in experiment [1]; 23% in experiment [2]; 84.4% in experiment [3]; 90.6% in experiment [4]; 59.4% in experiment [5]; 56.8% in experiment [6]. The growth in experiment [7] is 57.8%; in experiment [8] it was 82.8%; in [9], 51%; in [10] it was 83.4%; in [11], 103%; in experiment [12], 54.4%. Further, the growth in experiment [13] is 71.6%; in [14], 27.2%; in [15], 78.1%; in experiment [16], 92.4%; in [17] it was 56.5%; in [18] it was 59%. Moreover, the values for the growth in [19] and in [20] were 61.6% and 47%, respectively.

For `O=C(Nc1cccc([N+](=O)[O-])c1)NN1CCCCCC1`, the growth in experiment [1] is 90.4%; in experiment [2], 107%; in [3], 105%; in [4] it was 95.6%; in experiment [5] it was 87.2%; in experiment [6] it was 83.1%. The growth is 96% in experiment [7]; 76.2% in experiment [8]; 97.2% in experiment [9]; 112% in experiment [10]; 105% in [11]; 81.3% in [12]. In addition, the growth in experiment [13] was 96.5%; in [14] it was 92.5%; in experiment [15], 105%; in experiment [16], 94.6%; in experiment [17], 96.2%; in [18], 77.3%. Besides, the figures for the growth in [19] and in [20] were 86.1% and 106%, respectively.

On to `COc1ccc(NC(=O)CCn2cnc3c(cc(-c4ccccc4)n3-c3ccccc3)c2=O)cc1`, for which the growth in experiment [1] is 98.6%; in experiment [2], 102%; in [3], -10.5% (active); in [4], 57.2%; in experiment [5] it was 77.4%; in [6] it was 86.6%. Moreover, the growth was 91% in [7]; 92.4% in experiment [8]; 66.4% in experiment [9]; 101% in experiment [10]; 104% in experiment [11]; 85.8% in experiment [12]. Moreover, the growth in experiment [13] was 85.1%; in [14], 88.8%; in experiment [15], 105%; in experiment [16] it was 82%; in [17], 78.3%; in experiment [18], 108%. Also, the growth was 93.3% in experiment [19] and 104% in experiment [20].

As to `O=C(N/N=C/c1ccccc1O)c1ccccc1`, the growth in experiment [1] was 23.9%; in experiment [2], 45.5%; in experiment [3], 56.6%; in experiment [4], 56%; in [5], 27.6%; in experiment [6], 37.8%. Moreover, the growth in experiment [7] is 13.3%; in experiment [8], 13.8%; in experiment [9], 5.3% (active); in experiment [10], 73.5%; in experiment [11], -3.08% (active); in [12], 21.7%. The growth in [13] was 47.2%; in [14] it was 12.2%; in experiment [15], 46%; in experiment [16] it was 13%; in experiment [17], 7.12% (active); in experiment [18], 71.4%. The growth in experiment [19] was -28.1% (active); in experiment [20], 14.7%.

In the case of `C#CCNCCCN1C(=O)c2ccc3c4c(ccc(c24)C1=O)C(=O)N(CCCNCC#C)C3=O`, the growth in experiment [1] is -82.3% (active); in [2], -8.76% (active); in experiment [3], -98.7% (active); in experiment [4] it was -88.6% (active); in [5] it was -76.6% (active); in experiment [6] it was -28% (active). Also, the growth is -98.7% (active) in [7]; -75.8% (active) in [8]; -94.4% (active) in experiment [9]; -81.8% (active) in [10]; -21.5% (active) in experiment [11]; -79.3% (active) in [12]. Also, the growth is -97.7% (active) in experiment [13]; -62.1% (active) in [14]; -11.3% (active) in experiment [15]; -33.1% (active) in experiment [16]; -77.9% (active) in experiment [17]; -96.2% (active) in experiment [18]. In addition, the growth in experiment [19] was -0.672% (active).

For the compound `COc1cc(/C=C/C(=O)c2cc(-c3ccc(F)cc3)ccc2O)cc(OC)c1OC`, the growth in [1] is 84.2%; in experiment [2], 87.1%; in [3], 91.9%; in experiment [4], 86.8%; in experiment [5] it was 79.9%; in experiment [6], 54.6%. The growth in experiment [7] was 48.1%; in [8] it was 58.5%; in experiment [9], 48.9%; in [10], 100%; in [11], 75.4%; in experiment [12], 53%. Besides, the growth was 74.3% in [13]; 53.1% in experiment [14]; 108% in experiment [15]; 76.8% in experiment [16]; 60.5% in experiment [17]; 81.8% in experiment [18]. Moreover, the growth in [19] is -3.16% (active); in experiment [20] it was 26.3%.
